Results on seven compounds are retold here after PubChem BioAssay (Tox21).

A short description of assay [1]: qHTS assay for small molecule agonists of the p53 signaling pathway (AID 651631; calls by dose curve; note: nearly all actives have a fitted effect of over 15% in size; note: potency is the fitted concentration of half-maximal effect). In short, it runs like this:
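Beta-lactamase reporter activity under p53 response elements was quantified in HCT-116 cells by FRET fluorescence, following 16 h incubation with test compounds at 37 °C and 2 h substrate development at room temperature.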

Assay [2] is described as follows: qHTS assay for small molecules that induce genotoxicity in human embryonic kidney cells expressing luciferase-tagged ATAD5 (AID 651632). Note: nearly all actives have a fitted effect of over 15% in size. Note: potency is the fitted concentration of half-maximal effect. In short, it runs like this:
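DMSO vehicle served as the control. HEK293T reporter cells, 16 hr at 37C, then 30 min Amplite at room temperature; ATAD5 induction is measured as luciferase activity.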
On the technique in general: In qHTS, concentration-response curves come from the screen itself.

Assay [3] is described as follows: qHTS assay for small molecule agonists of the p53 signaling pathway - cell viability (AID 651633; calls by dose curve; note: nearly all actives have a fitted effect of over 30% in size; note: potency is the fitted concentration of half-maximal effect). In short, it runs like this:
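p53RE-bla cells were treated with compound for 16 hours at 37 C. Cytotoxicity was then measured as CellTiter-Glo luminescence after 30 min at room temperature.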

Assay [4] is described as follows: qHTS assay for small molecules that induce genotoxicity in human embryonic kidney cells expressing luciferase-tagged ATAD5 - cell viability (AID 651634; calls by dose curve; note: nearly all actives have a fitted effect of over 25% in size; note: potency is the fitted concentration of half-maximal effect). An outline of the steps:
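Here HEK293T cells with the ATAD5 luciferase reporter are incubated with test compounds for 15.5 hr, and cytotoxicity is then gauged by measuring protease activity in live cells using fluorescence.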

Assay [5] in a line: qHTS assay for small molecule disruptors of the mitochondrial membrane potential - cell viability (AID 720634; calls by dose curve; note: nearly all actives have a fitted effect of over 20% in size; note: potency is the fitted concentration of half-maximal effect). In short, it runs like this:
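Viability of HepG2 cells is scored from ATP content by luminescence; cells are exposed to compound for 1 hr at 37 C and 5% CO2, then dosed with m-MPI dye before the CellTiter-Glo reagent.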

Assay [6] is described as follows: qHTS assay for small molecule disruptors of the mitochondrial membrane potential (AID 720635). Note: potency is the fitted concentration of half-maximal effect. An outline of the steps: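 HepG2 cells exposed to compound 1 hr at 37C, then Mito-MPS dye 30 min. Ratio read of aggregate (540/590 nm) versus monomer (490/535 nm) fluorescence.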
Assay [7] can be described thus: qHTS assay to test for compound auto fluorescence at 590 nm (red) in HepG2 cells (AID 720674). An outline of the steps: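 Seeding: 2,000 HepG2 cells/well, MEM/10% FBS, overnight 37 C. Dosing: compound vs DMSO. Incubation: 1 hr, 37 C, 5% CO2. Read: fluorescence 540 ex/590 em, Rose Bengal sodium as red reference.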
The nature of assay [8]: qHTS assay to test for compound auto fluorescence at 535 nm (green) in HepG2 cells (AID 720675).
A short description of assay [9]: qHTS assay to test for compound auto fluorescence at 460 nm (blue) in HEK293 cells (AID 720678). In short, it runs like this:
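Measured: blue fluorescence (Ex 405/Em 460 nm) of compound-treated HEK293 cells, incubated overnight at 37C with 5% CO2 and scaled to triamterene equivalents.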

Assay [10] can be described thus: qHTS assay to test for compound auto fluorescence at 590 nm (red) in HEK293 cells (AID 720679). In short, it runs like this:
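Using HEK293 cells at 2,000 per well, the screen added 23 nL of each compound after cell attachment and incubated overnight (37C, 5% CO2). The plate reader then captured red-label fluorescence, Ex/Em 540/590nm.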

Assay [11] can be described thus: qHTS assay to test for compound auto fluorescence at 535 nm (green) in HEK293 cells (AID 720680).
Assay [12] in a line: qHTS assay to test for compound auto fluorescence at 460 nm (blue) in HEK293 cell free culture (AID 720681). In short, it runs like this:
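Compounds were added to cell-free DMEM with 10% FBS and fluorescence read directly. The blue channel used 405 nm excitation and 460 nm emission, with triamterene as the reference fluorophore.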

A short description of assay [13]: qHTS assay to test for compound auto fluorescence at 535 nm (green) in HEK293 cell free culture (AID 720682). In short, it runs like this: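 Each library compound, or DMSO control, is added by pintool to medium alone, comprising DMEM and 10% FBS. Emission at 535 nm following 485 nm excitation is quantified against fluorescein.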
The nature of assay [14]: qHTS assay to test for compound auto fluorescence at 590 nm (red) in HEK293 cell free culture (AID 720683). In short, it runs like this: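 Cell-free wells of DMEM with 10% FBS received compound, and intrinsic fluorescence was read at excitation/emission 540/590 nm. Values expressed as equivalence to Rose Bengal sodium.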
Assay [15] can be described thus: qHTS assay to test for compound auto fluorescence at 460 nm (blue) in HepG2 cell free culture (AID 720685). An outline of the steps:
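Cell-free plates of MEM plus 10% FBS received 23 nL compound or DMSO vehicle; blue-channel (405/460 nm) intensity scored against triamterene as reference fluorophore.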

Assay [16] is described as follows: qHTS assay to test for compound auto fluorescence at 535 nm (green) in HepG2 cell free culture (AID 720686).
Assay [17] is described as follows: qHTS assay to test for compound auto fluorescence at 460 nm (blue) in HepG2 cells (AID 720687). An outline of the steps: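 HepG2 cells in MEM with 10% FBS, attached overnight at 37 C, were exposed to compound or DMSO for 1 hr at 37 C, 5% CO2. Blue fluorescence was read at 405/460 nm, with triamterene as reference fluorophore.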
Assay [18] is described as follows: qHTS assay to test for compound auto fluorescence at 590 nm (red) in HepG2 cell free culture (AID 720684). In short, it runs like this:
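Rose Bengal sodium served as the reference for red signal. Test compounds were dispensed into serum-containing MEM (10% FBS) without cells, and plates were read at 540/590 nm.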

The target in assay [19] is Glucocorticoid receptor (Homo sapiens) (UniProt P04150). As to the kind of experiment: qHTS assay to identify small molecule agonists of the glucocorticoid receptor (GR) signaling pathway (AID 720691; active = well fitted activation curve with a large enough effect in the signal ratio in the repeat runs, not every such curve was filed as active; the % refers to the signal ratio). In short, it runs like this: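 Compounds in DMSO, alongside positive controls, were added to GR-bla HeLa reporter cells and incubated 18 h at 37 C; GRE-driven beta-lactamase was detected by fluorescence after 2 h with FRET substrate at room temperature.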
Chain of Glucocorticoid receptor (Homo sapiens) (P04150 whole entry, looked up): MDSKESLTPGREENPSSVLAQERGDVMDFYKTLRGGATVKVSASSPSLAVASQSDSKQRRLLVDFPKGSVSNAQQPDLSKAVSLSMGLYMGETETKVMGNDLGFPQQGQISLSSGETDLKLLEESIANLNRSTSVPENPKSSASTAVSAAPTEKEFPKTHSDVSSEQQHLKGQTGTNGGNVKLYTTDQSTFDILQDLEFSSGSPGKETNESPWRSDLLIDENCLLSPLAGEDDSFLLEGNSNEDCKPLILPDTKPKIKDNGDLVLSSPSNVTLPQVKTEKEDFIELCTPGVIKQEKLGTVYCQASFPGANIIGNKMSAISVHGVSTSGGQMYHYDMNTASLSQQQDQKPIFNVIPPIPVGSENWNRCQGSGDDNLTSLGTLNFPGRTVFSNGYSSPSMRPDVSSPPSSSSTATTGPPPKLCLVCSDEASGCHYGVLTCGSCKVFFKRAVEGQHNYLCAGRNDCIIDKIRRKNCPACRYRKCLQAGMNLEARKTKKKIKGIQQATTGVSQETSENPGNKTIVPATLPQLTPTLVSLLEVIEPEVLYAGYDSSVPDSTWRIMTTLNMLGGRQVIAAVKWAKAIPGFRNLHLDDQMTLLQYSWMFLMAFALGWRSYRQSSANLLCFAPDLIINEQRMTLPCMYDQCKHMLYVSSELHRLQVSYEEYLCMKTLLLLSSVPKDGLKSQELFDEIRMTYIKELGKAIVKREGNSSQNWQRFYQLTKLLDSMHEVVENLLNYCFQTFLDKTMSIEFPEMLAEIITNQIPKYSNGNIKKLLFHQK

Structures are written as SMILES. Inconclusive results are not listed. Calls of active or inactive are those of the source. Unless noted, calls come from the whole dose curve; as a rule, active = well fitted curve in the direction sought with a large enough effect in the repeat runs; inconclusive = weak or mixed curves; inactive = no such curve, though single readings can be large; an effect the other way counts as inactive or inconclusive.

`COC(=O)N(C(=O)N1CO[C@@]2(C(=O)OC)Cc3cc(Cl)ccc3C2=N1)c1ccc(OC(F)(F)F)cc1`: the Potency is 46.9 µM (active) in [1], 3.32 µM (active) in assay [5] and 13.2 µM (active) in assay [6]. Further, the Potency entry in [2], in assay [3], in assay [4], in [9], in assay [12] and in [15] was “inactive” each time. The Potency result in [17] is “inactive”. Besides, the result in assay [7], in [8], in assay [10], in assay [11], in assay [13] and in assay [14] was inactive. Also, the call in assay [16] was inactive.

For the compound `COc1ccc(/C(=C/C(=O)N2CCOCC2)c2ccc(Cl)cc2)cc1OC`, the Potency entry in [1], in assay [2], in assay [3], in [4], in [5] and in [9] was “inactive” throughout. Also, the Potency entry in [12], in [15], in assay [17] and in assay [19] was “inactive” throughout. For the same compound, the compound was classed as inactive in assay [7], in assay [8], in assay [11], in [13], in [14] and in assay [18]. For the same compound, in assay [16], the compound was classed as inactive.

Consider `CN(C)CCc1c[nH]c2cccc(O)c12`, for which the Potency entry in assay [1], in assay [2], in assay [3], in assay [4], in [5] and in assay [6] was “inactive” in each case. The Potency result in [9], in assay [12], in assay [15], in assay [17] and in [19] was “inactive” throughout. Also, the call in assay [7], in assay [8], in assay [10], in [11], in assay [13] and in assay [14] was inactive. The outcome in assay [18] and in [16] was inactive.

As to `[CH3][Hg][Cl]`, the Potency was 30.5 µM (active) in assay [1]; 4.84 µM (active) in assay [2]; 24.3 µM (active) in assay [3]; 27.2 µM (active) in [4]; 27.2 µM (active) in assay [5]; 19.3 µM (active) in assay [6]. Moreover, the compound was classed as inactive in assay [7], in [8], in [10], in assay [11], in assay [13] and in [14]. Further, the outcome in [18] and in assay [16] was inactive. Moreover, the Potency entry in assay [9], in assay [12] and in assay [17] was “inactive” in each case.

For the compound `CNC(C)Cc1ccc2c(c1)OCO2` (configuration not stated), the Potency entry in assay [1], in assay [2], in assay [3], in assay [4], in [5] and in assay [6] was “inactive” throughout. Further, the Potency entry in assay [9], in [12] and in assay [17] was “inactive” each time. Moreover, the compound was classed as inactive in [7], in [8], in assay [10], in assay [11], in assay [13] and in assay [14]. Also, the result in assay [16] was inactive.

With `NNC(=O)c1ccccc1`, the Potency entry in assay [1], in assay [2], in [3], in assay [4], in assay [5] and in [9] was “inactive” throughout. The Potency result in [12], in [15], in [17] and in assay [19] was “inactive” each time. Besides, the call in assay [7], in assay [8], in [10], in [11], in assay [13] and in [14] was inactive. Also, the compound was classed as inactive in [18] and in [16].

Take `Cn1cc(C2=C(c3cn(C4CCN(Cc5ccccn5)CC4)c4ccccc34)C(=O)NC2=O)c2ccccc21`: in assay [1], the Potency was 7.5 µM (active). The Potency result in assay [2], in assay [3], in [4], in assay [5], in assay [6] and in [9] was “inactive” in each case. In addition, the Potency entry in assay [12], in assay [15] and in [17] was “inactive” throughout. Further, the outcome in assay [7], in [8], in [10], in assay [11], in [13] and in assay [14] was inactive. Moreover, the call in [18] and in assay [16] was inactive.
